From PubChem BioAssay AID435019 (Southern Research Specialized Biocontainment Screening …, 2010) come the findings set out here.

The structures appear in SMILES notation. Among all 2,300 compounds or so, about 1,200 (52%) were called active. How the calls were made is not given here. So high a share suggests a set chosen from earlier hits. The list shows a part of the results. Where a call stands in place of a potency, no number is given. Potency and affinity values are given separately.

This assay can be described thus: mammalian cell cytotoxicity, dose response, cytotoxicity control for M. tuberculosis inhibitor project (AID 435019).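 Further: lower values mean fewer viable cells so more cytotoxicity.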 To be noted: cytotoxicity counter-screen; series mostly up to 40 µM. In general terms: Counterscreens check selectivity or assay interference.
Consider `CC(C)(C)c1ccc(OCCCC(=O)NC2=NCCS2)cc1`, for which the compound was called inactive.

Take `CCOC(=O)c1sc2nc(C)nc(SC(C)C(=O)N(C)c3ccccc3)c2c1C` (centres undefined): the compound was called inactive.

As for `O=C(CCCC(=O)OCC(=O)c1cccs1)Nc1ccc(Oc2ccccc2)cc1`, the outcome was inactive.

On to `CCc1cc2c(=O)n(C(C)C(=O)OC3CCCCC3)cnc2s1` (centres undefined), for which the call was inactive.

For `COc1ccc(N(CC(=O)Nc2ccccc2C(N)=O)S(=O)(=O)c2ccc(C)c([N+](=O)[O-])c2)cc1`, the compound was called inactive.

On to `Cc1ccc(S(=O)(=O)NNC(=O)c2cc([N+](=O)[O-])c(C)c([N+](=O)[O-])c2)cc1`, for which the outcome was inactive.

As to `CCc1cccc2c(=O)c(C(=O)N3CCOCC3)c[nH]c12`, the result was inactive.

Consider `COc1ccc(N=Cc2ccc(CNS(=O)(=O)c3ccc(Cl)cc3)o2)cc1`, for which the outcome was inactive.

On to `CN(C)c1ccc(CNC2C3CC4CC(C3)CC2C4)cc1` (centres undefined), for which the result was inactive.

With `CCCCCCCCCCNC(=O)C(=O)Nc1ccccn1`, the compound was called inactive.

For `CCOc1ccccc1NC(=O)C12CC3CC(C1)CC(c1ccc(C)cc1)(C3)C2`, the result was inactive.

As to `C[C@H](O)[C@H](O)[C@H]1CNc2nc(N)[nH]c(=O)c2N1`, the compound was called inactive.

Regarding `Cc1cc(C)cc(NC(=O)CCc2ccc(C)o2)c1`, the compound was called inactive.

Regarding `O=C(NC1CCCCC1)C1CC(=O)N(c2cccc([N+](=O)[O-])c2)C1` (centres undefined), the compound was classed as inactive.

Turning to `Cc1cc(C(=O)COC(=O)C2=COCCO2)c(C)n1-c1cccc(F)c1`, the outcome was inactive.

As to `CC(=O)OC1=Cc2c(ccc3ccc(=O)oc23)OC1(C)C`, the result was inactive.

As to `COc1ccc(NCc2nnc(SCC(=O)c3ccc(OC)cc3)o2)cc1`, the call was inactive.

As to `COc1ccc(/C(O)=C/Sc2nnc(Cc3ccccc3)o2)cc1`, the compound was classed as inactive.

As for `Nc1ccc2c(c1)nnn2-c1ccccc1`, the call was inactive.

Take `COc1cc(/C=C(\C#N)c2nc3c(s2)CC(C)CC3)ccc1O` (centres undefined): the result was inactive.

On to `CCC[C@@H]1C[C@@H](C(=O)NC(C(C)Cl)[C@H]2O[C@H](SC)[C@H](O)[C@@H](O)[C@H]2O)N(C)C1` (some centres undefined), for which the call was inactive.

Consider `Nc1ccc(Oc2ccc3c(c2)OCO3)cc1`, for which the compound was called inactive.

As for `O=C1NN(c2ccc(Br)cc2)C(=O)/C1=C\c1ccc(O)cc1O`, the result was inactive.

Turning to `C=CCOc1ccc(C2=NOC(C(=O)Nc3ccc4c(c3)OCCO4)C2)cc1` (centres undefined), the result was inactive.

As to `COc1ccccc1NC(=O)CN1CCN(CC(=O)Nc2ccc3c(c2)OCO3)CC1`, the result was inactive.

As to `Nc1ncc2[nH]cnc2n1`, the outcome was inactive.

Turning to `C[C@]12C=CC(=O)C=C1CC[C@@H]1C2=CC[C@]2(C)[C@@H](C(=O)CN3CCN(c4cc(N5CCCC5)nc(N5CCCC5)n4)CC3)CC[C@@H]12`, the compound was classed as inactive.

Take `COc1ccc(/C=N/Nc2nncn2N)cc1Br`: the outcome was inactive.

Consider `CCOC(=O)CSc1snnc1-c1ccccc1`, for which the call was inactive.

With `CCc1ccc(CCOc2ccc(CC3SC(=O)NC3=O)cc2)nc1` (centres undefined), the outcome was inactive.

`Cc1cc(C)n(C(=O)c2ccc([N+](=O)[O-])cc2[N+](=O)[O-])n1`: the compound was classed as inactive.

Turning to `Cc1ccc(NC(=O)c2ccc(CSc3nnc(C)s3)cc2)c(C)c1`, the outcome was inactive.

On to `COC(=O)c1cc(NC(=O)c2c(F)c(F)c(F)c(F)c2F)cc(C(=O)OC)c1`, for which the call was inactive.

As to `C=CC[n+]1ccn(-c2nc3ccccc3nc2[N-]S(=O)(=O)c2cccs2)c1`, the compound was classed as inactive.

On to `C/C(CC(=O)Nc1ccc2c(c1)OCCO2)=N\NC(=O)c1ccccc1F`, for which the compound was classed as inactive.

Turning to `CCOC(=O)C1CCN(c2nc3cc(OC)ccc3cc2C#N)CC1`, the result was inactive.

Consider `N#CC(C(=O)NCc1ccco1)c1nc2ccccc2nc1N1CCOCC1` (centres undefined), for which the compound was classed as inactive.

As to `O=C(/C=C\c1cccs1)N1CCN(Cc2ccc3c(c2)OCO3)CC1`, the call was inactive.

For the compound `COC(=O)C1CC(=O)N(c2ccc(OCc3ccccc3Cl)cc2)C1` (centres undefined), the compound was classed as inactive.

As for `CCCn1nnc(NC(=O)COc2ccc(CC)cc2)n1`, the compound was called inactive.

On to `CCOC(=O)c1cc(-c2ccccc2)nc2c1c(C)nn2-c1ccccn1`, for which the compound was classed as inactive.

With `CCOC(=O)c1cnc2ccc(OCC)cc2c1N1CCN(c2ccccc2)CC1`, the compound was called inactive.

As for `COc1ccc(OCc2nnc3n2N=C(c2ccccc2)C(CC(=O)O)S3)cc1` (centres undefined), the call was inactive.

Take `Cc1ccsc1/C=C1\SC(N2CCOCC2)=NC1=O`: the result was inactive.

Turning to `CCOc1ccc(C2=Nc3ccc(Br)cc3C(c3ccc(N4CCOCC4)cc3)=NN2)cc1`, the call was inactive.

Consider `Cc1nc(S/C(=C/c2ccc(-c3ccc(Cl)cc3)o2)C(=O)O)n[nH]1`, for which the compound was classed as inactive.

As for `CSCCC(=O)N1CCCC(CNC(=O)c2ccc(-c3ccccc3)cc2)C1` (centres undefined), the compound was classed as inactive.

`Cc1cc(C)c(C(N)=O)c(SCC(=O)c2ccc(Cl)cc2)n1`: the result was inactive.

As for `CCC(=O)c1ccc(OCC(=O)OCC(=O)c2cc(C)n(C3CC3)c2C)cc1`, the compound was called inactive.

As for `COc1ccc2c(c1)CC/C(=C\C=C\c1ccccc1OC)C2=O`, the compound was classed as inactive.

As for `COc1ccc(N=Cc2c[nH][nH]c2=O)cc1`, the call was inactive.

Consider `O=S(=O)(Nc1ccn(-c2ccccc2)n1)c1ccc(Br)cc1`, for which the outcome was inactive.

Turning to `CCC(C)OC(=O)C(C)Oc1ccc(-c2ccccc2)cc1` (centres undefined), the result was inactive.

As to `O=c1ccn(-c2ccccc2)[nH]1`, the result was inactive.

With `Cc1ccc(NC(=O)CNCc2cccs2)cc1Br`, the compound was called inactive.

Turning to `O=C(c1cccc([N+](=O)[O-])c1)N1CCN(c2ccc(N3CCOCC3)nn2)CC1`, the compound was classed as inactive.

With `CCOP(=O)(OCC)/C(=C/N1CCCCC1)NC(=O)c1ccccc1`, the result was inactive.

As to `Cc1nnc(SCc2ccccc2Cl)n(N)c1=O`, the result was inactive.

As to `Cc1ccccc1CSc1nsc(N)n1`, the compound was called inactive.

With `CN(CCCCCCCCCCN(C)C(=O)Oc1cccc([N+](C)(C)C)c1)C(=O)Oc1cccc([N+](C)(C)C)c1`, the call was inactive.

Turning to `CCOC(=O)c1ccc(Nc2cc3ccccc3c(=O)[nH]2)cc1`, the outcome was inactive.

As to `CCOC(=O)c1ccc(NC(=S)Nc2ccc3[nH]c(=O)[nH]c3c2)cc1`, the call was inactive.

In the case of `CC(C)(C)OC(=O)NNC(=S)NC1CCCCC1`, the result was inactive.

Take `CCOc1ccc(NC(=O)c2sc3nc(C)nc(N4CCOCC4)c3c2C)cc1`: the compound was called inactive.

Take `CCOC(=O)CNC(=O)c1sc2ncnc(N3CCc4ccccc4C3)c2c1C`: the compound was classed as inactive.

Take `O=C(Nc1ccc(-c2noc(CCc3ccccc3)n2)cc1)c1cccnc1`: the call was inactive.

In the case of `CCOC(=O)c1nnc(-c2ccccc2)nc1NCc1ccccc1`, the result was inactive.

`O=C(OCC(=O)N1CCCCC1)c1cc2ccccc2cc1O`: the compound was called inactive.

As to `COC(=O)C(CCSC)NC(=O)c1cn(-c2ccc(OC)cc2)c(=O)c2ccccc12` (centres undefined), the compound was called inactive.
